Experimental data as given in paper PMC5540273 (PLoS ONE, 2017).

system: MLK2; conditions: concentration: 1 μM, replicates: in singlicate; n = 1
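Note: KINOMEscan kinase panel screen.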

Row | SMILES | %Inh [%]
1 | COC(=O)Nc1nc2ccc(Oc3ccc(CC(=O)Nc4cc(C(F)(F)F)ccc4F)cc3)cc2[nH]1 [GW680903] | 0
2 | COc1ccc(C2=C(Nc3cccc(O)c3)C(=O)NC2=O)cc1 [SB-390766] | 0
3 | CN(C)c1ncnc2nc[nH]c12 [SKF-31736] | 0
4 | Cc1cc(-c2ccnc(Nc3cccc(C#N)c3)n2)cc(C)c1O [GSK1440913] | 0

system: MLK3; conditions: concentration: 1 μM, replicates: in singlicate; n = 1

Row | SMILES | %Inh [%]
5 | N#CC1(c2cccc(C(=O)Nc3cccc(Oc4ccc5nc(NC(=O)C6CC6)sc5n4)c3)c2)CC1 | 17
6 | O=C(Nc1n[nH]c2nc(-c3ccccc3)ccc12)C1CC1 [SB-708999] | 5
7 | CC(C)c1nc(-c2cccc(NS(=O)(=O)c3c(F)cccc3F)c2)c(-c2ccnc(Nc3ccc(N4CCOCC4)nc3)n2)s1.Cl [GSK1723980] | 73
8 | Cl.Cl.NCC(NC(=O)c1cc(-c2cccnc2)c(-c2ccnc3[nH]ccc23)s1)c1ccccc1 (centres unmarked) [GSK1323434] | 48
9 | COC(=O)Nc1nc2cc(Oc3ccc(NC(=O)Nc4cccc(SC)c4)cc3)ccc2[nH]1.Cl [GW697999] | 0
10 | O=C(Nc1n[nH]c2nc(-c3ccccc3O)ccc12)C1CC1 [SB-711880] | 0
11 | O=C(Nc1n[nH]c2cc(-c3cccs3)ccc12)C1CC1 [SB-731284] | 0
12 | O=C(Nc1c(F)cccc1F)c1cc(C(=O)c2ccccc2F)c[nH]1 [GSK1326180] | 0
13 | Cc1ccc(Nc2ccnc(Nc3ccc(C)c(F)c3)n2)cc1O.Cl [GW582868] | 45
14 | COc1cccc(-c2nc(-c3ccccc3)[nH]c2-c2ccncc2)c1 [SB-610250] | 0
15 | CCn1cnc2c(NCc3ccccc3)ncnc21 [SKF-96418] | 0
16 | Cl.Cl.NC(CNC(=O)c1cc(Br)c(-c2ccnc3[nH]ccc23)s1)c1ccccc1 (centres unmarked) [GSK1322949] | 0
17 | CN(c1ccc(F)c(NC(=O)c2cccc(OC(C)(C)C#N)c2Cl)c1)c1ccc2nc(NC(=O)C3CC3)sc2n1 | 0
18 | Fc1cc(Cl)ccc1Nc1ccnc2cc(-c3ccc(CN4CCOCC4)o3)ccc12 [GW560109] | 0
19 | COc1cc(Nc2ccnc3cc(-c4ccncc4)ccc23)cc(OC)c1OC.Cl [GW494610] | 21
20 | Cc1ccc(O)cc1Nc1ccnc2cc(-c3ccc(CN4CCCCC4)o3)ccc12 [GW557777] | 2
21 | Nc1ncc(-c2ccc3nccc(-c4ccncc4)c3c2)cc1S(=O)(=O)N1CCCCC1 [GSK1693850] | 7
22 | COc1ccc(C)c(Nc2ccnc(Nc3ccc(-c4cnc[nH]4)cc3)n2)c1.Cl [GW784041] | 0
23 | Fc1cc(Cl)ccc1Nc1ccnc2cc(-c3ccc(CN4CCSCC4)o3)ccc12 [GW560106] | 13

Row | SMILES | %Inh [%]
24 | Cc1ccc(NC(=O)c2ccnc(N3CCCCC3)c2)cc1-c1ccc(C(=O)NCC2CC2)cc1 [GW775610] | 4
25 | CCOc1nccc(-c2c(-c3ccc(F)cc3)ncn2C2CCNCC2)n1 [SB-249175] | 15
26 | O=C(O)C(F)(F)F.O=c1[nH]ccc2nc(N[C@@H]3CCNC3)nc(Nc3ccc4c(c3)S(=O)(=O)CC4)c12 [GSK2181306] | 61
27 | c1ccc(Oc2ccc(Nc3ccnc4cc(-c5ccc(CN6CCCCC6)o5)ccc34)cc2)nc1 [GW567143] | 0
28 | Cc1ccc(C)c(NC(=O)Nc2ccc(C)c(-c3ccc(C(=O)Nc4ccncc4)cc3)c2)c1 [GSK1398473] | 0
29 | Cn1cc(-c2cnc(N)c3c(-c4ccc5c(c4)CCN5C(=O)Cc4ccccc4)csc23)cn1 [GSK2593074] | 14
30 | O=C(O)C(F)(F)F.O=c1[nH]ccc2nc(N[C@@H]3CCNC3)nc(Nc3cc(Cl)cc(Cl)c3)c12 [GSK2188764] | 88
31 | Cl.O=C(Nc1ccc(Oc2ccc3[nH]c(NC(=O)c4ccco4)nc3c2)cc1)Nc1cc(C(F)(F)F)ccc1F [GW683134] | 49
32 | Cc1cccc(Nc2nc(NCCN)ncc2C(N)=O)c1 [GSK1292139] | 61
33 | CC(C)NCC(Cc1ccccc1)NC(=O)c1cc(Br)c(-c2ccnc3[nH]ccc23)s1.Cl.Cl (centres unmarked) [GSK1383281] | 0
34 | Nc1cccc(-c2ccc3c(N)n[nH]c3c2)c1 [GSK2193613] | 19
35 | COc1cc(Nc2nccc(N3CCC(NS(=O)(=O)c4ccc(NC(C)=O)cc4)CC3)n2)cc(OC)c1OC [GSK1379825] | 51
36 | Cc1nn2c(=O)cc(N3CCO[C@H](C)C3)nc2n1Cc1cccc(Cl)c1Cl [GSK2373693] | 9
37 | CN1CCN(Cc2ccc(NC(=O)Nc3ccc(N(C)c4ccnc(Nc5ccc(CS(C)(=O)=O)cc5)n4)cc3)cc2)CC1.Cl [GW827654] | 0
38 | COC(=O)Nc1nc2ccc(Oc3ccc(CC(=O)Nc4cc(C(F)(F)F)ccc4F)cc3)cc2[nH]1 [GW680903] | 0
39 | COc1ccc(C2=C(Nc3cccc(O)c3)C(=O)NC2=O)cc1 [SB-390766] | 0
40 | CN(C)c1ncnc2nc[nH]c12 [SKF-31736] | 0
41 | Cc1cc(-c2ccnc(Nc3cccc(C#N)c3)n2)cc(C)c1O [GSK1440913] | 36
